# Prx2 Sm inh: blocks S. mansoni peroxiredoxin 2 enzymatic activity. S. mansoni Prx2 activity coupled to TGR/GSH (TGR is thioredoxin glutathione reductase), NADPH fluorescence loss, qHTS. Potency, µM. 65,000 compounds, 0.07% hits. AID 448
#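 Coupled assay in which S. mansoni TGR passes NADPH reducing equivalents via glutathione to Prx2, which reduces H2O2. Compounds were preincubated 15 min at room temperature with 25 nM TGR/50 nM Prx2 mix. Kinetic NADPH fluorescence loss (ex 365/em 450 nm) was monitored.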
# AmpC det inh: AmpC beta-lactamase inhibition, detergent assay; Potency, µM (doses to about 28.7 µM); purified AmpC, nitrocefin hydrolysis with detergent; P00811; 71,000 compounds, 0.09% hits; active means well fitted curve in the direction sought with a large enough effect; inconclusive means small, poorly fitted or top-dose-only effect
# Target sequence (P00811 whole entry, looked up): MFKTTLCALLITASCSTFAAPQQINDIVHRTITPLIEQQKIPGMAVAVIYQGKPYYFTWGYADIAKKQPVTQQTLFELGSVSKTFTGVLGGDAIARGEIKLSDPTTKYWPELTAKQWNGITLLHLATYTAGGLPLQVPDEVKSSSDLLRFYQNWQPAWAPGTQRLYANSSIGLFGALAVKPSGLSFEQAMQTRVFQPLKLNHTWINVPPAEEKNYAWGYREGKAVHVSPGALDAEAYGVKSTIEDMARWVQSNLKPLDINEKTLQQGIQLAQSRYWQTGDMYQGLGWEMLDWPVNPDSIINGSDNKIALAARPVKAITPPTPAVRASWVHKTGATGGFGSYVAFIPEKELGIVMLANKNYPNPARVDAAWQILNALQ
#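 E. coli AmpC (5.3 nM) in 20 mM phosphate pH 7.0 with 0.01% Triton X-100, preincubated 15 min RT with compound; nitrocefin (2 uL of 800 uM stock) hydrolysis followed by 480 nm absorbance every 20 s over 4 min.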
# LT uptake inh: anthrax lethal toxin internalization inhibition; Cells, anthrax lethal toxin internalization, FRET ratio (460/530); 70,000 compounds, 0.67% hits; Potency, µM (highest dose often 40 µM), usual class: inhibitors; further: nearly all actives have a fitted effect of over 50% in size
# AmpC nodet inh: blocks E. coli AmpC beta-lactamase in absence of detergent | 71,000 compounds, 1.8% hits | AmpC nitrocefin hydrolysis, absorbance 480 nm, no detergent | AID 585 | Potency, µM (top dose mostly 28.7 µM)
#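 Enzyme, pH 7.0 phosphate. Compound titrations were pre-incubated with AmpC for 15 min at room temperature before nitrocefin (stock 800 uM) addition; product formation was recorded at 480 nm every 20 s for 4 min.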
# A number is an active result; – = inactive; ? = inconclusive; · = no result given; ! = a repeat was not active; [ ] = dose if it differs, or a comment. A selection: hits, their analogues and other compounds. The true share with any hit is near 2.4%. Unless noted, the call rests on the fitted dose curve.
SMILES,Prx2 Sm inh,AmpC det inh,LT uptake inh,AmpC nodet inh
O=C(Cn1nc(Cc2cccnc2)c2ccccc2c1=O)NCCCN1CCCC1=O,–,–,–,–
O=S(=O)(NCCNC/C=C\c1ccc(Br)cc1)c1cccc2cnccc12,·,–,?,–
Cc1cc(C(=O)OCC(=O)Nc2cc(C)on2)c2ccccc2n1,–,–,–,–
O=C1CC(c2ccc(S(=O)(=O)NCc3ccccc3)cc2)CN1 (configuration not stated),–,–,–,4µM[single pt active]
CC(C)NC(=O)N1CC[C@@]2(CCCN(C(=O)Oc3ccccc3)C2)C1,–,–,–,–
CCOc1ccc(-c2nnc(SCC(=O)N3CCN(c4ccccc4)CC3)o2)cc1,–,–,–,–
Cc1cc(NC(=O)c2cc(CC(C)C)on2)no1,–,–,–,4µM[single pt active]
O=C(CSc1nnc(-c2ccccc2)o1)N1CCN(c2ccccc2)CC1,–,–,?,12.6µM[single pt active]
CCOC(=O)C1CCCN(c2c(Nc3ccc(C)c(C)c3)c(=O)c2=O)C1 (configuration not stated),–,–,?,3.2µM[single pt active]
CCCBr,·,–,?,–
Nc1ncn([C@@H]2O[C@@H](CO)[C@@H](O)[C@H]2O)c(=O)n1,–,–,–,–
CCN(CC)CCNC(=O)Cn1nc(Cc2cccnc2)c2ccccc2c1=O,–,–,?,3.98µM[single pt active]
OC(COc1ccc(Cl)c2ccccc12)CN1CCN(c2ccccn2)CC1 (configuration not stated),–,–,10µM,–
C[n+]1c(/C=C\c2ccc(O)c3ncccc23)[se]c2ccccc21,–,–[5.75 µM],–[8 µM],–[5.75 µM]
O=C(NCc1ccc(Cl)cc1)c1cc(-c2cccs2)on1,–,–,–,7.9µM
Cc1cccc(N2CSC3=C(C#N)C(c4ccc(C)o4)CC(=O)N3C2)c1 (configuration not stated),–,–,·,16µM
O=c1[nH]c(SCc2ccccc2Cl)nc2c1cnn2-c1ccccc1,–,–,?,7.94µM
COc1cc(NC(=O)C2COc3ccccc3O2)c(OC)cc1Cl (configuration not stated),–,–,12.6µM,–
COc1ccc(-c2nnc(NC(=O)c3ccc(S(=O)(=O)N4CCCc5ccccc54)cc3)o2)cc1,–,–,–,13µM
Cc1cc(C)c(OCC(=O)Nc2ccccc2N2CCOCC2)c(C)c1,–,–,?,–
Cc1ccc2[nH]c(=O)c(CN(CCc3ccccc3)C(c3nnnn3Cc3ccco3)C(C)C)cc2c1 (configuration not stated),–,–,?,5.01µM
CCOc1ccc2[nH]c(C)c(CN(C)C)c(=O)c2c1,·,–,?,–
CCCCN(CC)S(=O)(=O)c1cccc2cccnc12,–,–,?,–
CCOC(=O)CSc1nnc(N)s1,–,–,?,–
COc1ccc(CCNc2oc(COc3ccccc3Cl)nc2C#N)cc1OC,–,–,15.8µM,–
SMILES,Prx2 Sm inh,AmpC det inh,LT uptake inh,AmpC nodet inh
O=c1c(O)c(-c2ccc(O)c(O)c2)oc2c(OC[C@H]3O[C@@H](O)[C@@H](O)[C@H](O)[C@@H]3O)c(O)cc(O)c12,–,–,–,–
CSc1ncnc2nc[nH]c12,–,–,–,–
CN(C)c1ccc(N)cc1,·,–,?,–
CCCCN(CC)CCCNC(=O)c1cc2cc3ccc(OC)cc3nc2o1,–,–,12.6µM,–
COc1ccc(CCNc2nc(N3CCCCC3)nc(N3CCCCC3)n2)cc1OC,–,–,6.31µM,–
CCOC(=O)CCc1c(C)c2ccc(OCc3nn[nH]n3)cc2oc1=O,–,–,?,–
COc1ccccc1CNc1nc(-c2cccc(NS(C)(=O)=O)c2)nc2ccccc12,–,–,13µM,–
O=C1c2ccccc2C(Nc2ccc(F)c(Cl)c2)N1c1ccccn1 (configuration not stated),–,–,–,4µM[single pt active]
COc1ccc(OC)c(NS(=O)(=O)c2ccc(NC(=O)C3COc4ccccc4O3)cc2)c1 (configuration not stated),·,–,?,10µM
Nc1c(S(=O)(=O)c2cccs2)c2nc3ccccc3nc2n1/N=C/c1cccc(O)c1,–,–,5µM,–
Cn1c(C(=O)N2CCN(c3ccccc3F)CC2)cc2c(=O)n(C)c3ccccc3c21,–,–,–,4µM[single pt active]
COc1ccc(NC(=O)c2cc(-c3ccc(O)cc3)on2)cc1OC,–,–,–,–
CC(C)(C)C(=O)COC(=O)c1cccc(NC(=O)c2ccco2)c1,–,–,–,–
CN1CCN(c2ccc([N+](=O)[O-])c3[nH]o[n+](=O)c23)CC1,–,–[5.75 µM],?,–[5.75 µM]
CCn1c2ccccc2c2cc(NC(=O)C3CCN(S(=O)(=O)c4cccs4)CC3)ccc21,–,–,–,13µM
CCc1ccccc1N1CSC2=C(C#N)C(c3ccccc3F)CC(=O)N2C1 (configuration not stated),·,–,–,13µM[single pt active]
Cc1cc(Br)ccc1OCC(=O)N(Cc1nc(-c2ccccc2)no1)C(C)C,–,–,?,–
COc1cc2cc(c1Cl)N(C)C(=O)C[C@H](OC(=O)C(C)C)[C@]1(C)O[C@@H]1[C@@H](C)[C@H]1C[C@](O)(NC(=O)O1)[C@@H](OC)/C=C\C=C(\C)C2,–,–[5.75 µM],?,–[5.75 µM]
C/C(=C\CNc1ncnc2c1ncn2[C@@H]1O[C@@H](CO)[C@@H](O)[C@H]1O)CO,–,–,–,–
Cn1c(Cn2c(=O)sc3ccccc32)nnc1SCC(=O)Nc1ccc(Cl)cc1,–,–,–,3.98µM[single pt active]
CCc1nnc(NC(=O)CSc2nnc(COc3ccccc3C)o2)s1,–,–,–,13µM[single pt active]
Cn1c(Cn2c(=O)sc3ccccc32)nnc1SCC(=O)Nc1cccc(F)c1,–,–,–,3.98µM[single pt active]
CCc1cccc2c3c([nH]c12)[C@](CC)(CC(=O)O)OCC3,–,–,–,–
CCN(CC)CCOc1ccc(Cc2ccccc2)cc1,–,–,25µM,–
Cc1oc(C(C)(C)C)cc1C(=O)Nc1ccc2c(c1)OCCO2,–,–,?,–
SMILES,Prx2 Sm inh,AmpC det inh,LT uptake inh,AmpC nodet inh
Cc1cc(C)cc(NC(=O)CSc2nnc(Cn3c(=O)sc4ccccc43)n2C)c1,–,–,–,3.98µM[single pt active]
COC(=O)c1ccc2c(c1)NC(=O)C1CCCN21 (configuration not stated),–,–,?,4µM[single pt active]
CC(=O)Nc1nc2ncc(C=O)nc2c(=O)[nH]1,–,–[5.75 µM],–[8 µM],–[5.75 µM]
COc1ccc(C2CC(=O)N3CN(c4ccccc4F)CSC3=C2C#N)cc1OC (configuration not stated),–,–,–,–
Cc1ccccc1-c1noc(-c2ccc(O)cc2)n1,·,–,10µM,–
O=C(c1cccc(F)c1)N1CCC2(CC1)CCN(c1ccccn1)CC2,–,–,–,–
O=C(COC(=O)c1cccc(NC(=O)c2ccco2)c1)c1ccc(Br)cc1,–,–,12.6µM,–
O=C1Cc2c([nH]c3ccc(Br)cc23)-c2ccccc2N1,–,–,–,16µM!
O=c1cc(-c2ccc(O)c(O)c2)oc2cc(O)cc(O)c12,–,–,?,0.5µM!
O=C(c1cc(C(F)(F)F)cc(C(F)(F)F)c1)N1CCC2(CC1)CN(Cc1ccccc1)C2,–,–,–,–
CCSC(=O)Cl,·,–,–,–
C=CC1=C(C)C2=Cc3c(C=C)c(C)c4[n]3[Sn+2][n]3c(c(C)c(CCC(=O)O)c3=CC3=NC(=C4)C(C)=C3CCC(=O)O)=CC1=N2,–,–,–,–
O=C1c2ccccc2C(Nc2ccc(S(=O)(=O)N3CCCCC3)cc2)N1c1ccccn1 (configuration not stated),–,–,?,3.2µM[single pt active]

# Bioassay records deposited in PubChem BioAssay by National Center for Advancing Translational Sciences (NCATS).
